According to PubChem BioAssay (NCATS):
Values joined by “and” are separate entries in the source; they are usually repeats but may differ in a detail not shown here. Identical values can stand only once. Records with an inconclusive call do not appear. Active and inactive are the calls of the source. Unless noted, calls follow the shape of the full dose curve.

target: Glucocorticoid receptor (Homo sapiens) (UniProt P04150); test: GR-EFC Redistribution (AID 451); conditions: CHO-K1 GR-EFC translocation, beta-gal luminescence, 2 h; also: potency is read from the fitted curve at half-maximal effect
Summary of the method: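 CHO-K1 cells expressing nuclear EA and GR-ED fragments of b-gal; compounds titrated up to 46 uM final, 2 h at 37 C. GR nuclear translocation read as complemented b-gal luminescence after 1 h RT detection.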

Glucocorticoid receptor (Homo sapiens), sequence (P04150 whole entry, looked up, the tested form may be a part): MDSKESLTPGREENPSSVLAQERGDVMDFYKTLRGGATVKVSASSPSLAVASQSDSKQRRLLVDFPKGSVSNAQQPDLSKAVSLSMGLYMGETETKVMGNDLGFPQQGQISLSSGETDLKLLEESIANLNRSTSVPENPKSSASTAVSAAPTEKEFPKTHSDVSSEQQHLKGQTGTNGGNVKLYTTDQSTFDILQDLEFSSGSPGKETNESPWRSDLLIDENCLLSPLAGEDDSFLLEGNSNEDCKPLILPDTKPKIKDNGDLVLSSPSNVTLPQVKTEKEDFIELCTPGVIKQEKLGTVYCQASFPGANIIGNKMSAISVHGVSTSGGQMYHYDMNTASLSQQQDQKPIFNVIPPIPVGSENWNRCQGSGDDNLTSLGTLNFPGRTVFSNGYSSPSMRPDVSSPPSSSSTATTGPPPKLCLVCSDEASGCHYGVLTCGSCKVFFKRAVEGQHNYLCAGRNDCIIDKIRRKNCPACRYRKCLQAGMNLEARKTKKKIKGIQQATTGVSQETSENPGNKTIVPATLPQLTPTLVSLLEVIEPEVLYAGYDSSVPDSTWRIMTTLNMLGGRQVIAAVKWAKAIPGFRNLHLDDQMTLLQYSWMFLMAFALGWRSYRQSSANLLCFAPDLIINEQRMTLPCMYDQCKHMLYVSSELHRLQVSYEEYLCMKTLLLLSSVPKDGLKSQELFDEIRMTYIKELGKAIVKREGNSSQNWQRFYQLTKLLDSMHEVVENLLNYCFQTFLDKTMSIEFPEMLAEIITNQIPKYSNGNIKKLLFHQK

Compound | Potency
COc1ccc2c(c[n+](C)c3c4cc5c(cc4ccc23)OCO5)c1OC | > 46 µM (inactive)
Cc1nccc2c1[nH]c1ccccc12 | > 46 µM (inactive) and > 20.6 µM (inactive)
C[C@@H](N)Cc1cnc[nH]1 | > 46 µM (inactive)
CC(=O)OCC1=C(C(=O)O)N2C(=O)[C@@H](N)[C@@H]2SC1 | > 20.6 µM (inactive)
C[C@@H]1O[C@H](C[N+](C)(C)C)C[C@H]1O | > 46 µM (inactive)
O=C(O)CC[N+](=O)[O-] | > 46 µM (inactive)
S=C(NC1CCCCC1)N1CCC(c2cnc[nH]2)CC1 | > 46 µM (inactive)
CC(=O)NCCc1c[nH]c2ccccc12 | > 46 µM (inactive)
CC1=NN=C(c2ccc(N)cc2)c2cc3c(cc2C1)OCO3 | > 46 µM (inactive)
CC(C)Oc1cccnc1N(C)C1CCN(Cc2ccccc2)CC1 | > 46 µM (inactive)
CNCCc1c[nH]c2ccc(O)cc12 | > 46 µM (inactive)
NCCc1c[nH]c2ccc(O)cc12 | > 46 µM (inactive) and > 20.6 µM (inactive)
CN[C@@H]1C[C@@H](c2ccc(Cl)c(Cl)c2)c2ccccc21 | > 46 µM (inactive)
CNCCc1ccc(O)c(O)c1 | > 46 µM (inactive)
CCCN1CCO[C@@H]2c3cc(O)ccc3OC[C@@H]21 | > 46 µM (inactive)
CCCN1CCC[C@H](c2cccc(O)c2)C1 | > 46 µM (inactive)

Compound | Potency
NC(=NCCC[C@H](N)C(=O)O)N[N+](=O)[O-] | > 20.6 µM (inactive)
CCCN(CCC)[C@@H]1CCc2ccc(O)cc2C1 | > 46 µM (inactive)
c1ccc2sc(C3(N4CCCCC4)CCCCC3)cc2c1 | > 46 µM (inactive)
c1ccc(CCCN2CCN(CCOC(c3ccccc3)c3ccccc3)CC2)cc1 | > 46 µM (inactive)
CCOC(=O)c1cncn1[C@H](C)c1ccccc1 | > 46 µM (inactive)
CCCN1CCO[C@@H]2c3cc(O)ccc3OC[C@H]21 | > 46 µM (inactive)
CC[C@@]1(O)C(=O)OCc2c1cc1n(c2=O)Cc2cc3ccccc3nc2-1 | > 46 µM (inactive) and > 20.6 µM (inactive)
C#CCOC(=O)C1=CCCN(C)C1 | > 46 µM (inactive)
NCc1cc(=O)[nH]o1 | > 46 µM (inactive)
CCCCc1ccc(C(=O)O)nc1 | > 46 µM (inactive) and > 20.6 µM (inactive)
COc1ccc(C(=O)c2c(C)n(CCN3CCOCC3)c3cc(I)ccc23)cc1 | > 46 µM (inactive)
COC(=O)[C@@H](N)CCCN=C(N)N[N+](=O)[O-] | > 46 µM (inactive)
O=c1cccc2n1CC1CNC[C@H]2C1 | > 46 µM (inactive)
Cc1nc(-c2ccc(-c3ccc(C(=O)N4CCc5cc6c(cc54)C4(CCN(C)CC4)CO6)cc3)c(C)c2)no1 | > 46 µM (inactive)
Clc1cnc(Oc2ccc(Oc3ncc(Cl)cc3Cl)cc2)c(Cl)c1 | > 46 µM (inactive)

target: Mitogen-activated protein kinase 10 (Mus musculus) (UniProt Q61831); test: JNK3 AlphaScreen Assay (AID 530; active = well fitted curve in either direction with a large enough effect, not every such curve was filed as active;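 also: kinase came from lysate of stimulated human HepG2 cells; signal reports phosphorylation of biotinylated GST-cJun 1-79 at Ser73 with 10 µM ATP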); conditions: JNK3 lysate, c-Jun phosphorylation; series mostly up to 57.1 µM
Summary of the method: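 qHTS format: compounds tested as titrations against IL-1beta/TNF-alpha-activated HepG2 lysate JNK3 with biotin-GST-cJun substrate and 10 uM ATP at room temperature. Loss of anti-phospho-cJun AlphaScreen signal indicates inhibition.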

Compound | outcome
COc1ccc2c(c[n+](C)c3c4cc5c(cc4ccc23)OCO5)c1OC | inactive
Cc1nccc2c1[nH]c1ccccc12 | inactive
C[C@@H](N)Cc1cnc[nH]1 | inactive
CC(=O)OCC1=C(C(=O)O)N2C(=O)[C@@H](N)[C@@H]2SC1 | inactive
C[C@@H]1O[C@H](C[N+](C)(C)C)C[C@H]1O | inactive
O=C(O)CC[N+](=O)[O-] | inactive
S=C(NC1CCCCC1)N1CCC(c2cnc[nH]2)CC1 | inactive
CC(=O)NCCc1c[nH]c2ccccc12 | inactive
CC1=NN=C(c2ccc(N)cc2)c2cc3c(cc2C1)OCO3 | inactive
CC(C)Oc1cccnc1N(C)C1CCN(Cc2ccccc2)CC1 | inactive
CNCCc1c[nH]c2ccc(O)cc12 | inactive
NCCc1c[nH]c2ccc(O)cc12 | inactive
CN[C@@H]1C[C@@H](c2ccc(Cl)c(Cl)c2)c2ccccc21 | inactive
CNCCc1ccc(O)c(O)c1 | inactive
CCCN1CCO[C@@H]2c3cc(O)ccc3OC[C@@H]21 | inactive
CCCN1CCC[C@H](c2cccc(O)c2)C1 | inactive
NC(=NCCC[C@H](N)C(=O)O)N[N+](=O)[O-] | inactive
CCCN(CCC)[C@@H]1CCc2ccc(O)cc2C1 | inactive
c1ccc2sc(C3(N4CCCCC4)CCCCC3)cc2c1 | inactive
c1ccc(CCCN2CCN(CCOC(c3ccccc3)c3ccccc3)CC2)cc1 | inactive
CCOC(=O)c1cncn1[C@H](C)c1ccccc1 | inactive
CCCN1CCO[C@@H]2c3cc(O)ccc3OC[C@H]21 | inactive
CC[C@@]1(O)C(=O)OCc2c1cc1n(c2=O)Cc2cc3ccccc3nc2-1 | inactive
C#CCOC(=O)C1=CCCN(C)C1 | inactive
NCc1cc(=O)[nH]o1 | inactive
CCCCc1ccc(C(=O)O)nc1 | inactive
COC(=O)[C@@H](N)CCCN=C(N)N[N+](=O)[O-] | inactive
O=c1cccc2n1CC1CNC[C@H]2C1 | inactive
Cc1nc(-c2ccc(-c3ccc(C(=O)N4CCc5cc6c(cc54)C4(CCN(C)CC4)CO6)cc3)c(C)c2)no1 | inactive
Clc1cnc(Oc2ccc(Oc3ncc(Cl)cc3Cl)cc2)c(Cl)c1 | inactive
